Whole data set: some 39,000 sequences, median “fluorescence intensity (a.u.)” near 4,300, cut for the highest 2% near 39,000. Only a selection was taken, and the highest values are over-represented in it overall.

The test deals with T1, OsSMF1 (Oryza sativa, UniProt Q6ZLB0 1-436).
T1 sequence: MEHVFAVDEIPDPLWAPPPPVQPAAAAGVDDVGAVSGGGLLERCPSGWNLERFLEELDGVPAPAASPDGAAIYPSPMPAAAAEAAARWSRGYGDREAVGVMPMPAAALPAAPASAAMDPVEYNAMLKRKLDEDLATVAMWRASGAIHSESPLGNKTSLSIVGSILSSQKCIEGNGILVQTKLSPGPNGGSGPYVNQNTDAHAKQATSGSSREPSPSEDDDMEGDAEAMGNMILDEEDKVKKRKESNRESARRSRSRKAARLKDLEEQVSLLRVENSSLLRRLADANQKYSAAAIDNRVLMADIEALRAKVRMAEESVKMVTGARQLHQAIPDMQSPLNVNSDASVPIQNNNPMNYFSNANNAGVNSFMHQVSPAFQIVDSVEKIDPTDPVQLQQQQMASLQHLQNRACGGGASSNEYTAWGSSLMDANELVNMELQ
Kind of test: protein-binding microarray (RPBM); PBS, 2% BSA, 51.3 ng/ul salmon testes DNA, 50 uM zinc acetate, 200 nM TF, 25 C, 1 h; high values mean tight binding. The note with it: protein: recombinant; tags: N-terminal polyhistidine and DsRed monomer fusion (pET32a); chain copies: 2; label: CyDye5-dUTP incorporated in the synthesized complementary strand; 3' TTTTT single-stranded linker to array surface; dsDNA, one strand shown. In short, it runs like this:
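For the binding signal, per-feature fluorescence intensity was read in arbitrary units on an Axon 4000B scanner. Before scanning, a 2% BSA-blocked custom Agilent array made double-stranded with Cy5-dUTP was washed after 1 h at 25 °C with 200 nM protein and 50 µM zinc acetate. The proteins were Ni–NTA-purified transcription factors with N-terminal polyhistidine and DsRed fusions, expressed in E. coli BL21-CodonPlus.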
As for “ATACAAAACTAGAAACAAGACATACCAACATCACAACATGCGGAGTCACCTAGTGCAG”, the binding signal is 26100 fluorescence intensity (a.u.).

Regarding “GCGAAGAACGCTTGCACTTGTGTGCAGCGACGCGCGAATTCGGAGTCACCTAGTGCAG”, the binding signal is 4440 fluorescence intensity (a.u.).

In the case of “ATCCTTCATTATGTTAGAGTACCACATGGGAAGTCGAGACCGGAGTCACCTAGTGCAG”, the binding signal is 3750 fluorescence intensity (a.u.).

Regarding “TTGAATTGCCATTACAAGCAGAAACTGGGTAGCCCAGCAGCGGAGTCACCTAGTGCAG”, the binding signal is 14600 fluorescence intensity (a.u.).

Consider “CTCGACATTGCTGGCAATGCCTGGGAGATTGCTTGCCATGCGGAGTCACCTAGTGCAG”, for which the binding signal was 3180 fluorescence intensity (a.u.).

Take “TACTGCCACGTAGGCGCCACGTCAGCGAAACCGCCCTCCACGGAGTCACCTAGTGCAG”: the binding signal is 58100 fluorescence intensity (a.u.).

Take “GACAAGCTCGGCACCAATCTCCACAGGAGCCGCATCAGGTCGGAGTCACCTAGTGCAG”: the binding signal was 3420 fluorescence intensity (a.u.).

As to “TAAAGTAAACTCGATCTCTTTCCGAGAAGTGTATTATTTTCGGAGTCACCTAGTGCAG”, the binding signal is 41400 fluorescence intensity (a.u.).

In the case of “TCGGCATGGGCGGTGGCGCTGGCGCGTCCTCCGATCCCGTCGGAGTCACCTAGTGCAG”, the binding signal was 19900 fluorescence intensity (a.u.).

In the case of “TTGATTGAAATTGGAGATGATGTGACTGAAAAGTTGTGTGCGGAGTCACCTAGTGCAG”, the binding signal is 4220 fluorescence intensity (a.u.).

“CCCGCGCCGCGGCGGATCGATGGAGCTGTTCGAGCGCGCGCGGAGTCACCTAGTGCAG”: the binding signal is 3160 fluorescence intensity (a.u.).

For the sequence “TTTATTACACAACGCAACTGGCCAGACTTTAGCGGGTCATCGGAGTCACCTAGTGCAG”, the binding signal was 46000 fluorescence intensity (a.u.).

Regarding “AATGTAATAAATTGTAGATGTCATTGCTATGCATGCATGACGGAGTCACCTAGTGCAG”, the binding signal was 3920 fluorescence intensity (a.u.).

Turning to “GGCTAGCCAGCGACCGACCGGCGGCCACCGTGGCGGGATTCGGAGTCACCTAGTGCAG”, the binding signal was 4850 fluorescence intensity (a.u.).

For “TTTCACCCGGGACTAAAGATCGCTATCTTTAGTCCCGGATCGGAGTCACCTAGTGCAG”, the binding signal was 52600 fluorescence intensity (a.u.).

In the case of “TATAGCAAAGAAAAGTAAAATAAGAGGCATGAGCTCACGCCGGAGTCACCTAGTGCAG”, the binding signal is 37800 fluorescence intensity (a.u.).

With “GCGTGTGCATCTGCCATGTAATCCAAAATATAGCCATGAACGGAGTCACCTAGTGCAG”, the binding signal was 3660 fluorescence intensity (a.u.).

For “GCTGAGATATAGTTGCCACGTAAGCGCCACGTCAATGCTACGGAGTCACCTAGTGCAG”, the binding signal was 33000 fluorescence intensity (a.u.).

In the case of “TTCTTTCGTTAGTTCACCAAAGATGGGCATTTTACTAAGACGGAGTCACCTAGTGCAG”, the binding signal is 65000 fluorescence intensity (a.u.).

Take “AGGGGCCACACCGACCCTCCACGTCATCGTCCACGTCACCCGGAGTCACCTAGTGCAG”: the binding signal was 40900 fluorescence intensity (a.u.).

For “CGCGGCGCGCACACGCCATGCCGGCATGCCGTGGCATACCCGGAGTCACCTAGTGCAG”, the binding signal was 3990 fluorescence intensity (a.u.).

As to “GGGAGGTGTGGTGATCGATCGCCATGCGCGGATTTTCTAACGGAGTCACCTAGTGCAG”, the binding signal was 5590 fluorescence intensity (a.u.).

For “TTTAGCTCTCGTCGATGTGGTGTTTGTTGGGTTTTCCCTTCGGAGTCACCTAGTGCAG”, the binding signal was 3670 fluorescence intensity (a.u.).

As to “TATTTTGGAAAATGAGTCACAGGGTTATTGTAGCTTTGAACGGAGTCACCTAGTGCAG”, the binding signal is 9390 fluorescence intensity (a.u.).

Turning to “GATCGTACATGTTCACATAAACACCCACGACACTACCCTACGGAGTCACCTAGTGCAG”, the binding signal is 18400 fluorescence intensity (a.u.).

Regarding “CAAAAGCCTCGCCGCGCACCACCACCCAGCTCTCTCCACTCGGAGTCACCTAGTGCAG”, the binding signal is 3640 fluorescence intensity (a.u.).

With “TACAGTATGTTGTGGAAGGCCTTTGAATTATATTGCATTACGGAGTCACCTAGTGCAG”, the binding signal is 49000 fluorescence intensity (a.u.).

In the case of “TGCGCCGCCGCCGCCGCCGCCGCTGCGGCGTGCATCCGCCCGGAGTCACCTAGTGCAG”, the binding signal was 37400 fluorescence intensity (a.u.).

With “CGTGATCAATTCGCCTCATGCTGGCGTGACGCGGACCGAGCGGAGTCACCTAGTGCAG”, the binding signal is 6720 fluorescence intensity (a.u.).

Turning to “TTTCCAATCACGTATTCCGGACAAAGGCCTAAACCTGCTCCGGAGTCACCTAGTGCAG”, the binding signal is 35800 fluorescence intensity (a.u.).

In the case of “TGCTGACTATGATGCCACGTCAGCGAAACCACCCATATATCGGAGTCACCTAGTGCAG”, the binding signal was 23000 fluorescence intensity (a.u.).

Take “GAAAATAAGGGAGTTTTCTGCAAAATTTGATGAATGGAAGCGGAGTCACCTAGTGCAG”: the binding signal was 3230 fluorescence intensity (a.u.).

Take “CATGCTATGTGCTCAAAGGGCAACGGTCGACGTGTGCCTTCGGAGTCACCTAGTGCAG”: the binding signal was 4110 fluorescence intensity (a.u.).

With “TGTTTGTATAATTTTGAGTTATCAACAGTCGCGATGGAGACGGAGTCACCTAGTGCAG”, the binding signal is 24900 fluorescence intensity (a.u.).

In the case of “AAGTCCTCCCACAAGTCAACCAACCAAAACCACGTCCAAACGGAGTCACCTAGTGCAG”, the binding signal is 3420 fluorescence intensity (a.u.).

For the sequence “CAAGTCCAAGAGCACCATAAGCTAGTGACACATAGAGCCCCGGAGTCACCTAGTGCAG”, the binding signal is 4140 fluorescence intensity (a.u.).

Take “TTGATGGAGATGGGAGTTGGTGCGGATGTCCTTGTCGCCCCGGAGTCACCTAGTGCAG”: the binding signal is 3200 fluorescence intensity (a.u.).

Take “ACGTGCTCAGTCATCATCCTCATGGCCGTTCCTTGCCGAACGGAGTCACCTAGTGCAG”: the binding signal is 6930 fluorescence intensity (a.u.).

As for “ATGATGAGTAGGAGTTTGTGCAGGTGGACGGCGGTGGTGGCGGAGTCACCTAGTGCAG”, the binding signal was 3180 fluorescence intensity (a.u.).

For “CCTGCAGCCAGGTCCTCGTATCATAGATGACGACGACTTCCGGAGTCACCTAGTGCAG”, the binding signal was 4660 fluorescence intensity (a.u.).

For the sequence “CCAGTTTTGTCCACGTGGCAGCTGACTCACGGTGGGACCCCGGAGTCACCTAGTGCAG”, the binding signal was 29200 fluorescence intensity (a.u.).

As for “CAACCATGGCGTCATCCTCTTCCTCCTCCTCCTCCTCCTCCGGAGTCACCTAGTGCAG”, the binding signal is 5800 fluorescence intensity (a.u.).
